From PubChem
TEAD-YAP block: TEAD-YAP interaction inhibition, primary screen, TEAD-YAP interaction inhibitor project, luminescence, HEK-TIYL cells | TEAD-Gal4/YAP UAS-luciferase luminescence | inhibition, % at 9.12 µM | hit rate 1.4% among 640,000 | AID 1259422, 2018; in the data active = inhibition above about 32%;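 note: 0% = median of test compound wells and 100% = reference inhibitor wells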
GPR151 activ: activators of human GPR151, primary screen, cell-based, PathHunter beta-arrestin, luminescence; AID 1508602, 2020; PathHunter beta-arrestin GPR151 cells; hit rate 1% among 650,000; G-protein coupled receptor 151 (Homo sapiens), Q8TDV0; activation, % at 11.2 µM; in the data active = activation above about 4.9%;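 note: 0% = median of compound wells and 100% = cells with positive control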
FBW7 act: FBW7 E3 ligase activators, primary screen, biochemical, AlphaScreen, human | hit rate 0.13% among 650,000 | normalized activity (activation), % at 26.1 µM | AlphaScreen FBW7–phospho-cyclin E peptide binding, activator screen | F-box/WD repeat-containing protein 7 (Homo sapiens), Q969H0; in the data active = normalized activity above about 1.9%;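 note: purified mutant Fbw7 with reduced substrate affinity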
MITF primary: MITF inhibitors, primary screen, biochemical, AlphaScreen, human. inhibition, % at 2.6 µM. hit rate 0.91% among 650,000. Microphthalmia-associated transcription factor (Homo sapiens), O75030. AlphaScreen MITF homodimerization, bead proximity signal; in the data active = inhibition above about 50%;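 note: 0% = vehicle wells with protein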
Target sequence (O75030 whole entry, looked up): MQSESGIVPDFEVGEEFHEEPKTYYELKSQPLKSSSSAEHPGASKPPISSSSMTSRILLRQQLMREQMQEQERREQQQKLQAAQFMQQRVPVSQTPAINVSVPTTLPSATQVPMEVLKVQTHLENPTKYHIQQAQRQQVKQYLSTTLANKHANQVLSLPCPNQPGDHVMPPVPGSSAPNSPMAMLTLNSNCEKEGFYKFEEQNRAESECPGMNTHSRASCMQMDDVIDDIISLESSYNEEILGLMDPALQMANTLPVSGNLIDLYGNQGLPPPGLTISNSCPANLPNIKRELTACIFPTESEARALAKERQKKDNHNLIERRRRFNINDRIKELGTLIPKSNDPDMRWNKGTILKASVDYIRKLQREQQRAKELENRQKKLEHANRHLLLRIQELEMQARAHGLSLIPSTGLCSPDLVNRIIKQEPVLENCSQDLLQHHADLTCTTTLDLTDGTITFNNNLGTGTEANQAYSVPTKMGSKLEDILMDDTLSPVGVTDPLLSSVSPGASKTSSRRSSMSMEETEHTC
The depositor's hits bear a star; . = no result given. Hits are enriched below; roughly 3.5% of the tested compounds scored in any of these assays.

SMILES	TEAD-YAP block	GPR151 activ	FBW7 act	MITF primary
CN1CCCCC1C(=O)N/N=C/c1ccoc1 (centres undefined)	-6.0	-2.3	0.0	6.8
COc1ccc(C=C(C(=O)Nc2ccccc2OC)C(=O)Nc2ccccc2OC)cc1O	57.0*	0.7	0.4	3.4
O=[N+]([O-])c1ccc2ncnc(Nc3ccc(F)cc3F)c2c1	35.2*	0.4	-0.1	-6.8
C=CCOC(=O)C1=C(C)Nc2ncnn2C1c1cccc(F)c1 (centres undefined)	-8.5	0.9	0.0	3.0
Fc1ccccc1C1C=C(c2ccccc2)Nc2ncnn21 (centres undefined)	3.2	0.6	0.1	11.2
Cc1nc(CC(=O)c2ccc(O)c(O)c2O)cs1	-15.0	-1.0	-0.5	79.3*
CCOC(=O)CC1C(=O)NC2CCCCC2N1C(=O)Nc1ccccc1 (centres undefined)	-7.3	-1.9	0.4	10.6
Cc1ccc2nc(-c3ccc(NC(=O)c4ccccc4C(=O)O)cc3)sc2c1	83.2*	-6.4	0.1	13.8
Cc1ccc2nc(-c3ccc(NC(=O)/C=C\C(=O)O)cc3)sc2c1	34.9*	0.1	0.1	-1.4
CCCCC[C@H](O)/C=C/[C@H]1C(=O)C[C@H](O)[C@@H]1CCCCCCCO	.	0.3	.	4.3
Cc1cc(NC(=O)CSc2nnc3n(C)c(=O)c4ccccc4n23)no1	0.1	0.1	0.0	2.9
NC(=S)N/N=C/c1cccc(O)c1O	-9.1	1.4	-1.4	106.1*
Nc1ncnc(N/N=C/c2ccc(C3=CCCC3)s2)c1[N+](=O)[O-]	60.5*	-7.9	-1.0	22.0
O=C(NN1C(=O)CSC1=S)C(=O)NN1C(=O)CSC1=S	-7.0	0.9	-0.2	64.0*
COc1cc(C(=O)/C=C/Nc2ccc(C)cc2O)cc(OC)c1OC	49.5*	-0.7	-0.1	5.3
O=C(Cc1ccc([N+](=O)[O-])cc1)OCC(=O)c1ccc2ccccc2c1	46.4*	1.1	-0.1	20.4
CCN1CCN(CC(=O)c2cc(C)n(-c3ccc(F)cc3)c2C)CC1	-6.2	1.0	-0.1	79.5*
CN1/C(=C/C(=O)c2ccco2)C(C)(C)c2ccccc21	35.0*	3.9	0.8	5.3
c1ccc(NNC2=Nc3ccccc3CCC2)cc1	35.7*	-0.2	-0.1	2.7
CCOC(=O)c1c(CNc2ccncc2)n(C)c2cc(Br)c(OC(C)=O)cc12	7.6	0.8	0.0	-2.0
CN(CC(=O)Nc1ccccc1C(F)(F)F)C(=O)CSc1nnc(N)s1	-1.2	0.0	0.0	16.7
CCc1ccc(CN2CCN(C(=O)c3ccc(F)cc3)CC2)cc1	36.9*	0.1	-0.1	47.1
COc1ccc(CCNC(=O)CSc2nc3ccsc3c(=O)n2CCC(C)C)cc1OC	2.5	-1.0	0.1	33.8
CCCCCCCCNC(=O)c1ccc([N+](=O)[O-])o1	34.7*	0.4	-0.2	1.4
COc1cccc(C(=O)NC(=S)Nc2cccc(-c3nc4ncccc4o3)c2)c1	-7.0	1.6	0.0	2.9
SMILES	TEAD-YAP block	GPR151 activ	FBW7 act	MITF primary
N#C/C(=C\c1cccc2ccccc12)C(=O)Nc1ccc([N+](=O)[O-])cc1O	-2.5	2.5	0.1	-10.9
O=C(c1ccccc1)N1CCN(c2nc(-c3ccccc3)c3ccccc3n2)CC1	-1.8	-0.4	2.2*	9.3
CCCCCc1c2c(C)c(C(=O)OCC)nc-2cc2n1CC(C)=C2C	41.2*	1.9	0.1	5.8
CCC(CC)C(=O)Nc1c2c(nn1-c1ccc(F)cc1)CS(=O)(=O)C2	0.3	-2.1	-0.3	-9.8
COC(=O)c1c(C)oc2ccc(NS(=O)(=O)c3ccc(C)cc3C)cc12	46.2*	4.1	-0.1	-1.9
CC(C)Cc1ccc(-c2csc(N)n2)cc1	-14.6	-2.1	0.1	18.6
Cc1cccc2cc(/C=C3\NC(=S)NC3=O)c(N3CCCCC3)nc12	-1.7	-2.4	0.1	22.1
COc1ccc(S(=O)(=O)Oc2c(OC)cc(C=O)cc2OC)cc1	39.2*	0.4	-0.1	-1.2
CCC(Sc1nc2ccccc2c(=O)n1Cc1ccccc1OC)C(=O)NCc1cccnc1 (centres undefined)	-7.6	-1.0	0.0	-1.7
CC(=O)c1c(C)oc2ccc(N(C(C)=O)S(=O)(=O)c3cccc4cccnc34)cc12	52.4*	0.7	0.0	6.2
Cc1nc(N/N=C/c2ccc(O)cc2O)cc(-c2ccccc2)n1	10.0	-0.4	-0.2	7.2
COC(=O)c1ccccc1N(Cc1ccccc1)S(=O)(=O)c1ccc(OC)cc1	51.1*	-1.2	0.0	-0.9
CCOC(=O)C1=C(C)NC2=C(C(=O)CCC2)C1c1coc2ccc(Cl)cc2c1=O (centres undefined)	24.3	-0.5	2.3*	14.2
COc1cc(C(=O)N/N=C(\C)c2ccccc2)cc(OC)c1OC	60.8*	0.8	-0.1	7.3
COc1ccc(OC)c(NC(=O)c2oc3ccccc3c2NC(=O)C(C)(C)C)c1	-4.2	-0.5	-0.1	-19.3
CN(c1ncnc2c1cnn2-c1ccccc1)C1CCCCC1	93.2*	0.8	0.1	-2.0
CCN1C(=O)c2cccc3c(N)ccc(c23)C1=O	6.8	-0.5	0.3	57.0*
COc1cccc(/C=N/Nc2ccc([N+](=O)[O-])cn2)c1O	65.8*	-5.4	8.6*	-12.0
O=C(CCl)NCc1c(Cl)cccc1-n1cccc1	35.2*	-1.3	0.0	4.2
O=C1CN(C(=O)COC(=O)c2cc(-c3cccs3)nc3ccccc23)c2ccccc2N1	6.8	-0.8	0.2	55.1*
Brc1ccc(-c2c[n+]3c(n2Cc2ccccc2)SCCC3)cc1	-27.2	-0.3	0.0	9.1
CC(C)N(c1ccccc1)c1ccc(NC(=O)CN2C(=O)c3ccccc3S2(=O)=O)cc1	6.5	0.9	0.0	6.6
O=C(Nc1cccc(O)c1)c1cc(-c2ccc(Br)cc2)on1	73.7*	-5.6	0.9	6.8
O=C(O)c1ccc(N2C(=O)CC(N3CCN(c4ccccc4)CC3)C2=O)cc1 (centres undefined)	-8.2	-0.4	-0.1	-0.5
CC(C)NCCCOc1ccc(Cl)cc1Br	32.3*	-1.0	-0.2	14.2
SMILES	TEAD-YAP block	GPR151 activ	FBW7 act	MITF primary
COc1ccc(N2C(N)=C(C#N)C(c3ccc(F)cc3)C3=C2CCCC3=O)cc1 (centres undefined)	51.2*	-1.7	0.1	6.1
Cc1cc(OCCN(C)C)ccc1[N+](=O)[O-]	-3.6	-1.3	-0.1	39.8
Nc1ncnc(N2CCCCC2)c1[N+](=O)[O-]	37.5*	-0.7	0.0	-1.1
CCN1/C(=C/c2cccc[n+]2C)Sc2ccc(OC)cc21	84.3*	0.2	0.0	1.6
Cc1ccccc1C(=O)Nc1nnc(C2=COCCO2)o1	10.6	-0.1	-0.2	4.5
CCc1ccc(C(=O)/C=C/Nc2ccc(O)cc2)cc1	2.2	1.1	-0.5	1.4
CCCC(=O)N(CC)c1ccccc1C	-2.1	0.4	0.2	5.5
